Experimental data published in PubChem BioAssay AID1987 (The Scripps Research Institute Molecular Screening Center, 2009).
About 560 (0.17%) of roughly 320,000 compounds were called active. The entries come from a sample that favours actives as a whole. Values without a mark were called inactive.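 The calls were made as follows: active = inhibition above the campaign's mean inhibition across all tested compounds plus 3 SD (cut at about 9.5% in these data); inactive = the rest.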

Molecular target: Serine/threonine-protein phosphatase 5 (Homo sapiens) (UniProt P53041)
Sequence (P53041 whole entry, looked up): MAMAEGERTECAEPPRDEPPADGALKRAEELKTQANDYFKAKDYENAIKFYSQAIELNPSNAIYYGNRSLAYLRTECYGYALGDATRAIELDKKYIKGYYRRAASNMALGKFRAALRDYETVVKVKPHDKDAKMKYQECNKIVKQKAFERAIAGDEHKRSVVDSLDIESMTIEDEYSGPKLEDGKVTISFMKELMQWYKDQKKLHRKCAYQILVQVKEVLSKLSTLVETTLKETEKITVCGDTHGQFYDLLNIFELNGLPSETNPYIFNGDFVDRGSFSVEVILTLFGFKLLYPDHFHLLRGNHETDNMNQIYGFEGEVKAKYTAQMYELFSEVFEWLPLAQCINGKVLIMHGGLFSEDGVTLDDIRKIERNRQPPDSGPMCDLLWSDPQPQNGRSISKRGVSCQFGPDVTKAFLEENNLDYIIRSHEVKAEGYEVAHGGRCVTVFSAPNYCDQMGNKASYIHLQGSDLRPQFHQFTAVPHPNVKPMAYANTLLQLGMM
Assay: inhibition of human PP5 catalytic activity – biochemical, fluorescence, primary screen (AID 1987);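 also: 0% = DMSO only and 100% = 100 µM cantharidin control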
Details: purified PP5c, OMFP substrate fluorescence; at 6.7 µM; stronger effect = higher value

SMILES	inhibition
CCOP(=O)(OCC)C(NC(=O)NC)C(N)=O (stereo not given)	-0.58%
O=C(O)c1ccccc1NC(=O)C1C2CCC(O2)C1C(=O)O (stereo not given)	41.3% (active)
CC(c1ccccc1)(c1ccccc1)c1ccncc1	-0.19%
Cc1cc(C)cc(NC(=S)NC2CC3CCCC(C2)N3Cc2cccs2)c1 (stereo not given)	4.69%
C[N+]12CN3CN(CN(C3)C1)C2	-1.24%
